# Data from PubChem BioAssay AID1508622 (National Center for Advancing Translational Sciences (NCATS), 2021).
# The source made the active and inactive calls. Calls follow the shape of the dose curve; as a rule, active = well fitted activation curve with a large enough effect; inconclusive = small, poorly fitted or top-dose-only effect; inactive = no such curve, though single readings can be large or run the other way.
# Test: Confirmatory qHTS for Identification of Small Molecule Activators of Huntingtin-Antisense Promoter Activity
# Settings: HEK293 HTT-AS promoter firefly luciferase reporter, 24 h; series mostly up to 57.5 µM; activity change, positive = activation: at the top concentration
# Summary of the method: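 Plated reporter HEK293 cells (24 h) received library compounds at up to 57.5 uM final or 50 uM PTC124, incubated 24 h at 37C; firefly luciferase luminescence was then recorded with Dual-Glo reagent.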
# Potency is read from the fitted curve at half-maximal effect.
Structure (SMILES),"activity change, positive = activation",Potency
Cc1ccc(Nc2cc(C(=O)NC3CCCC3)c3ccccc3n2)cc1C,-21.2% (inactive),–
CCOc1ccc(NCc2cccn2-c2nnc(N3CCC(C(=O)NCCc4ccc(OC)c(OC)c4)CC3)s2)cc1,-60.3% (inactive),–
CCc1nnc(NC(=O)c2nc(S(=O)(=O)Cc3cccc(C)c3)ncc2Cl)s1,-94.3% (inactive),–
CCN(Cc1ccccc1)C(=O)C1CCN(S(=O)(=O)c2c(C)noc2/C=C/c2ccc(C)cc2)CC1,-5.97% (inactive),–
Cc1ccc(Cl)cc1N1CCN(C(=O)CCS(=O)(=O)c2ccc3c(c2)oc(=O)n3C)CC1,-41.9% (inactive),–
COc1cccc(-c2cn3c(n2)sc2cc(C(=O)NCc4cccs4)ccc23)c1,–,8.49 µM (active)
CCC(=O)N1CCc2cc(S(=O)(=O)NCCC(=O)Nc3ccc(CC)cc3)ccc21,-20.6% (inactive),–
CCOC(=O)c1cc(C)n(CC2CCC(C(=O)Nc3ccc(Cl)cc3)CC2)c1C (stereo unspecified),-95.2% (inactive),–
CCc1cccc(NC(=O)CSc2nc3ccsc3c(=O)n2CC)c1,-47.7% (inactive),–
CC1Cc2cc(S(=O)(=O)NCc3ccc(F)cc3)ccc2N1C(=O)C1CCC1 (stereo unspecified),-29.9% (inactive),–
Cc1cccc(N2CCN(C(=O)c3ccc4c(c3)N(Cc3cccc(Cl)c3)C(=O)c3ccccc3S4=O)CC2C)c1 (stereo unspecified),-32.2% (inactive),–
Cn1c(=O)n(C)c2cc(NS(=O)(=O)c3ccc(F)cc3)ccc21,-4.9% (inactive),–
O=C(Cc1ccccc1)Nc1cccc(-c2cn3cccnc3n2)c1,–,10.7 µM (active)
FC(F)(F)c1cccc(Nc2nc3nonc3nc2Nc2ccc(Cl)cc2)c1,-95.1% (inactive),–
CCC1=Nc2cc(C(=O)NC3CCCC3)ccc2Sc2ccc(Cl)cc21,-32.8% (inactive),–
COc1ccc(-c2nc(CNS(=O)(=O)c3ccc(F)cc3)cs2)cc1,-77.2% (inactive),–
